We go through 25 compounds from PubChem BioAssay (NCATS).

Records with an inconclusive call do not appear. Active and inactive are the calls of the source. Calls follow the shape of the dose curve; as a rule, active = well fitted curve in the direction sought with a large enough effect in the signal ratio; inconclusive = small, poorly fitted or top-dose-only effect, or effect the other way, or a change in a side signal; inactive = no such curve, though single readings can be large or run the other way; the % refers to the signal ratio.

This experiment in a line: qHTS Assay for Modulators of Human Peripheral Myelin Protein 22 (PMP22) Expression/Activity (AID 1967). The conditions noted are these: Cell-based PMP22 reporter, dual-color luciferase ratio, mouse Pmp22 promoter in mouse Schwann cells; series mostly up to 115 µM. The text has this: Charcot-Marie-Tooth-Association [CMTA]
NIH Chemical Genomics Center [NCGC]
Charcot-Marie-Tooth (CMT) disease was first characterized by Jean-Martin Charcot and Pierre Marie in France and, independently, by Howard Henry Tooth in England in 1886. CMT is one of the most common inherited neurological diseases, affecting about 125,000 Americans. […] The most common cause of CMT is known as CMT1A, and is caused by a duplication of the PMP22 gene, leading to over-expression of this protein. PMP22 is a glycosylated intrinsic membrane protein accounting for 2-5% of the myelin protein content and over-expression leads to demyelination and subsequently axonal loss.
A cell-based assay for PMP22 expression modulation was developed by Drs. Ned Mantei and Ueli Suter on behalf of the CMTA. This assay employs a mouse Schwann cell line, MSC80 (Boutry et al., 1992), that was engineered to have the mouse Pmp22 promoter driving expression of a green light-emitting click beetle luciferase (CBG68; Chroma-Gl developed by Promega Corp). A red light-emitting click beetle luciferase (CBR; developed by Promega Corp: CBG68 and CBR differ by only a few amino acids within the D-luciferin binding pocket) under control of the EF-alpha promoter is also stably expressed in the same cells for use as an internal control for nonspecific promoter- or reporter-based effects.
NCGC Assay Protocol Summary:
Cells were seeded in white solid 1536-well plates at between 500-750 cells/4uL in DMEM medium containing 10% FBS, w/o phenol red. After overnight incubation at 37 degree Celsius/5% C02, 23 nL of compounds or DMSO were delivered to each well using a pin tool, followed by 24h-incubation at 37 degree Celsius/5% C02. Then 4 uL Chroma-Glo luminescent substrate mix (Promega) was added to each well. Luminescence was measured on a ViewLux plate reader (Perkin Elmer) using a 540/25 nm filter for green luminescence and a 618/8 nm filter for red luminescence. The green and red luminescent signals were corrected for red and green luminescence filter overlap using filter calibration constants (determined using control cell lines expressing either the green or red CBLuc reporters using the procedures given in Davis et al., 2007). The %Activity was determined from the ratio of corrected green/red luminescent values. Green luminescent and ratio %Activity was determined by normalizing to the signal between of untreated cells (0% Activity)
Keywords: luminescence, PMP22, CMT1A, NCGC, CMTA, qHTS
Concentration-response curves were fitted to the signals arising from the green luminescence (PMP22 promoter driven expression) and the red luminescence (control promoter) as well as the calculated ratio. The concentration-effect curves were then classified based on curve quality (r2), response magnitude and degree of measured activity.
(In general: qHTS replaces the single test concentration by a dilution series.)
Regarding `C[C@@H](N)Cc1cnc[nH]1`, the outcome was inactive.
Take `CCCN(CCC)C1CCc2ccc(O)cc2C1` (stereo not given): the result was inactive.
As for `CC[C@@H]1C(=O)OC[C@@H]1Cc1cncn1C`, the result was inactive.
The result for `NCCc1c[nH]c2ccc(O)cc12` reads “inactive”.
The result for `Clc1cnc(Oc2ccc(Oc3ncc(Cl)cc3Cl)cc2)c(Cl)c1` reads “inactive”.
Consider `NC1CCc2cc(O)c(O)cc2C1` (stereo not given), for which the result was inactive.
The result for `CCCN(CCC)[C@@H]1CCc2ccc(O)cc2C1` reads “inactive”; that for `CNCCc1c[nH]c2ccc(O)cc12`, “inactive”; that for `Cn1cnc(CCN)c1`, “inactive”.
The result for `C=CCN1CC[C@]23CCCCC2[C@H]1Cc1ccc(O)cc13` (stereo not given in full) reads “inactive”.
Take `CCCN1CCC[C@H](c2cccc(O)c2)C1`: the result was inactive.
The result for `C[C@@H]1O[C@H](C[N+](C)(C)C)C[C@H]1O` reads “inactive”; that for `NCc1cc(=O)[nH]o1`, “inactive”.
The result for `CC(=O)NCCc1c[nH]c2ccccc12` reads “inactive”; that for `O=C1CCCN1CC#CCN1CCCC1`, “inactive”.
The result for `O=C(O)[C@@H]1CCN1` reads “inactive”; that for `NC(CCP(=O)(O)O)C(=O)O` (stereo not given), “inactive”.
Turning to `CCCN1CCO[C@@H]2c3cc(O)ccc3OC[C@H]21`, the result was inactive.
The result for `C[N+]1(C)C2CCC1CC(OC(=O)C(CO)c1ccccc1)C2` (stereo not given) reads “inactive”; that for `NC(=O)CN1CC(O)CC1=O` (stereo not given), “inactive”.
With `S=C(NC1CCCCC1)N1CCC(c2cnc[nH]2)CC1`, the result was inactive.
As to `O=C(O)CC[N+](=O)[O-]`, the outcome was inactive.
With `C[N+](C)(C)CC(=O)O`, the outcome was inactive.
The result for `Oc1ccc2c3c1O[C@H]1c4[nH]c5c(c4C[C@@]4(O)[C@@H](C2)N(CC2CC2)CC[C@]314)C[C@@]1(O)[C@H]2Cc3ccc(O)c4c3[C@@]1(CCN2CC1CC1)[C@H]5O4` reads “inactive”; that for `NC(N)=NOCCC(N)C(=O)O` (stereo not given), “inactive”.
